TGFb SMAD3 inh – TGF-b pathway inhibition; HepG2 CAGA-GFP TGF-b/SMAD3 reporter, GFP fluorescence, 18 h; TGF-beta stimulated, 500 pg/mL final; Potency, µM (titrated, usually from 46.1 µM), hits mostly inhibitors; hit rate 1.2% among 410,000; AID 588855; further: nearly all actives have a fitted effect of over 65% in size
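Cell-based qHTS in HEPG2 carrying a CAGA-GFP Smad reporter; compounds added before 500 pg/mL final TGF-beta, 18 h incubation at 37 degrees C, GFP fluorescence quantified per cell by imaging cytometry.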
A549 tox – kills or reduces viability of A549 cells in Nrf2 counter-screen; A549 ARE-Fluc cells, CellTiter-Fluor viability, 18-24 h; Potency, µM (top dose mostly 46 µM), usual class: inhibitors; hit rate 0.16% among 390,000
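A549 ARE-Fluc cells in 5% FBS OPTI-MEM, 5000 cells/well, rested 2 h then exposed to compounds in concentration-response for 18-24 h at 37 °C. Viability by CellTiter-Fluor fluorescence (Ex 405/Em 525) after 30 min; luciferase luminescence (BugLite, 15 min, RT) read afterwards.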
ATXN viability – cell viability loss in ATXN counter-screen; hit rate 0.49% among 400,000; Potency, µM (highest dose often 56.7 µM), usual class: cytotoxic; S2 cells (HEK-293 line with an ATXN2-luciferase reporter) viability, CellTiter-Fluor protease fluorescence, 24 h; AID 651635; further: nearly all actives have a fitted effect of over 40% in size
Nrf2 block – Nrf2 pathway inhibition; A549 ARE-Fluc reporter, luciferase luminescence, 18-24 h; Potency, µM (series often up to 46 µM), most hits filed as inhibitors; hit rate 2.1% among 360,000; AID 504444; further: nearly all actives have a fitted effect of over 60% in size
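Quantitative HTS in A549 cells stably bearing an antioxidant response element-firefly luciferase construct. Inhibition of Nrf2-driven transcription was scored by luminescence after 18-24 h of compound exposure at 37 °C.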
ATXN2 expr inh – inhibitors of ATXN2 expression; HEK-293 ATXN2-luciferase reporter, luminescence, 24 h; hit rate 0.72% among 360,000; Potency, µM (doses to about 57 µM), actives largely listed as inhibitors; AID 1745845; further: nearly all actives have a fitted effect of over 55% in size
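qHTS (up to 57 uM final) was run with 24 h compound exposure of reporter cells at 37 °C. Each well was multiplexed: SteadyGlo luminescence measured ATXN2-luciferase expression after a fluorogenic Gly-Phe-AFC viability readout (25 uM final).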
HepG2 viability – HepG2 cytotoxicity, counter-screen for TGF-b inhibitors; Potency, µM (series often up to 46.1 µM), actives largely listed as cytotoxic; HepG2 CAGA-GFP viability, ATP luminescence, 18 h; hit rate 0.76% among 410,000
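CellTiter-Glo luminescence gave cytotoxicity after 18 hours at 37 degrees C. The cells were HepG2 CAGA-GFP in 1% FBS DMEM, stimulated with 500 pg/mL TGF-beta after compound addition. %Activity was normalised to no-cell wells (complete cell-killing) and DMSO (no toxicity), and curves were fitted and classified.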
Hits are given with their value; – = inactive; ? = inconclusive; · = no result given. Most compounds without a hit are left out; they make up all but 3.8% or so of the library. The call rests on the fitted dose curve; in most records, active means well fitted curve in the direction sought with a large enough effect; inconclusive means small, poorly fitted or top-dose-only effect, or another doubt; inactive means no such curve, though single readings can be large; an effect the other way counts as inactive or inconclusive.

SMILES	TGFb SMAD3 inh	A549 tox	ATXN viability	Nrf2 block	ATXN2 expr inh	HepG2 viability
COc1ccc(CCNc2ccc(N3C(=O)CC(C)C3=O)cc2[N+](=O)[O-])cc1OC (stereo not drawn)	–	–	?	15µM	–	–
Cc1nn(C)c(C(=O)Nc2ccc(S(=O)(=O)NC34CC5CC(CC(C5)C3)C4)cc2)c1Br	?	?	?	15µM	?	–
COC(=O)C1=C(C)N(Cc2ccccc2)C(=NCCc2c[nH]c3ccccc23)N[C@H]1c1ccccc1	?	–	?	–	?	10µM
COc1cc(SSc2cc(OC)cc([N+](=O)[O-])c2N)c(N)c([N+](=O)[O-])c1	?	–	7.9µM	–	·	–
CCn1cc(C(=O)N2CCN(c3cccc(Cl)c3)CC2)c(=O)c2cc(S(=O)(=O)N3CCOCC3)ccc21	–	–	–	?	–	–
O=S(=O)(NCc1cccnc1)c1cccn1-c1ncc(C(F)(F)F)cc1Cl	–	–	–	16µM	–	–
COc1ccc(NC(=O)CSCC(=O)N2CCN(C(=O)c3ccco3)CC2)cc1	–	–	–	–	–	–
COc1ccc(C(=O)O)cc1S(=O)(=O)Nc1ccc(N2CCCCC2)cc1	–	–	–	–	–	–
CCN(CC)/[N+]([O-])=N/Oc1cc(O/N=[N+](\[O-])N(C)C)c([N+](=O)[O-])cc1[N+](=O)[O-]	6.3µM	–	·	–	·	10µM
COc1cccc(/C=C2\SC(=S)N(CCCC(=O)N(CCO)c3ccccc3)C2=O)c1	?	–	?	?	22µM	–
Cc1ccccc1-c1ccc(CN2C(C(C)C)C(=O)N(Cc3cn(CCC4OCCO4)nn3)CCS2(=O)=O)cc1 (stereo not drawn)	?	·	?	·	?	–
Clc1cccc(Cc2c(-c3ccccc3)nc3ccc(Cl)cn23)c1	?	·	?	·	–	–
CCCCn1c(N)c(N(CCC(C)C)C(=O)c2ccc(-c3ccc([N+](=O)[O-])cc3)o2)c(=O)[nH]c1=O	–	–	·	–	14µM	–
O=C(OCCOc1cccc(Cl)c1)c1cc(S(=O)(=O)N2CCOCC2)ccc1F	–	–	–	–	–	–
O=C(N/N=C/c1cc([N+](=O)[O-])ccc1O)c1c[nH]c2ccccc12	?	–	–	–	14µM	–
COC(=O)N/N=C/c1ccc(-c2ccc(C)c(Cl)c2)o1	–	–	–	–	–	–
Cc1ccc(O)c(-c2n[nH]c3c2C(c2ccccc2F)N(Cc2ccco2)C3=O)c1 (stereo not drawn)	?	?	·	?	?	11.2µM
COc1ccc(CCNC(=O)CSc2cn(CCNC(=O)c3ccccc3F)c3ccccc23)cc1OC	?	–	?	?	–	–
COc1cc2c(cc1OC)C1(Nc3c-2c(C)nn3-c2ccccc2)C(=O)Nc2ccccc21 (stereo not drawn)	–	–	–	–	–	–
COc1ccc(CCN(C)C(=O)c2cc(S(=O)(=O)N3CCCCC3)ccc2Cl)cc1OC	–	–	–	16µM	–	–
CC1CCCN(S(=O)(=O)c2ccc3c(c2)OCCO3)C1 (stereo not drawn)	–	·	–	·	·	–
CSc1ncccc1C(=O)Nc1ccc2nc(C)sc2c1	–	–	–	–	–	–
CN(c1ccc(F)cc1)S(=O)(=O)N1CCCC(C(=O)NCc2ccccc2Cl)C1 (stereo not drawn)	11µM	–	·	?	·	–
COc1ccc(-c2cc(C)no2)cc1S(=O)(=O)NCc1ccco1	–	–	·	?	·	–
CC(C)CCNCC(O)CON=C1c2ccccc2-c2ccccc21 (stereo not drawn)	?	–	?	–	·	–

Assay outcomes from PubChem BioAssay.
